Screen size: about 5,500 compounds; about 2,000 (36%) were called active. Inconclusive results (about 18%) are left out. No stated cut-off is given here; in the data, active means normalized growth mostly below about 0.91 (no sharp cut-off); inconclusive means no clear call, values can overlap the other calls; inactive means mostly above about 0.92. Some of the results follow.
Assay: chemical genetic growth profiling, strain panel (AID 1159580);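 further: tested at 20 µM; growth read once vehicle control cultures reached saturation at 30 °C; 1 = growth at the plate median or of vehicle wells; lower values mean less growth of the strain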
Settings: S. cerevisiae deletion strains, growth OD
[1] = locus YDR150W, strain NUM1, hits give low values
[2] = locus YGR078C, strain PAC10, hits give low values
[3] = locus YGR229C, strain SMI1, hits give low values
[4] = locus YMR263W, strain SAP30, hits give low values
[5] = locus YNL322C, strain KRE1, hits give low values
[6] = locus YPL241C, strain CIN2, hits give low values
[7] = locus YHR030C, strain SLT2, hits give low values
[8] = locus YAL013W, strain DEP1, hits give low values
[9] = locus YBR229C, strain ROT2, hits give low values
[10] = locus YDL101C, strain DUN1, hits give low values
[11] = locus YDL134C, strain PPH21, hits give low values
[12] = locus YEL061C, strain CIN8, hits give low values
[13] = locus YHR087W, strain rtc3, hits give low values
[14] = locus YJL187C, strain SWE1, hits give low values
[15] = locus YJR043C, strain POL32, hits give low values
[16] = locus YJR075W, strain HOC1, hits give low values
[17] = locus YKL190W, strain CNB1, hits give low values
[18] = locus YLR039C, strain RIC1, hits give low values
[19] = locus YLR058C, strain SHM2 (second series), hits give low values
[20] = locus YLR085C, strain ARP6, hits give low values
[21] = locus YLR262C, strain YPT6, hits give low values
[22] = locus YML094W, strain GIM5, hits give low values
[23] = locus YMR219W, strain ESC1, hits give low values
[24] = locus YMR307W, strain GAS1, hits give low values
[25] = locus YNL153C, strain GIM3, hits give low values
[26] = locus YNL298W, strain CLA4 (second series), hits give low values
[27] = locus YNR030W, strain Alg12, hits give low values
[28] = locus YOL006C, strain TOP1, hits give low values
[29] = locus YPL055C, strain LGE1, hits give low values
[30] = locus YPR135W, strain CTF4, hits give low values

Measured: normalized growth

Fc1ccc(CN(C2=NCCN2)c2c(Cl)cccc2Cl)cc1
inactive: locus YAL040C, strain CLN3, hits give low values 0.945 | locus YCL061C, strain MRC1 (second series), hits give low values 1.01 | [1] 1.06 | locus YDR363W, strain ESC2, hits give low values 1.02 | locus YER002W, strain NOP16, hits give low values 1.02 | [2] 0.984 | [3] 1.01 | [4] 0.995 | locus YNL128W, strain TEP1, hits give low values 1.1 | locus YNL175C, strain NOP13, hits give low values 1.01 | locus YNL197C, strain WHI3, hits give low values 1 | locus YNL224C, strain SQS1, hits give low values 1.01 | [5] 1 | locus YOR083W, strain WHI5 (second series), hits give low values 1.05 | [6] 0.997

CC(C)(CO)[C@@H](O)C(=O)NCCC(=O)O
inactive: [7] 1.06 | locus YHR079C, strain IRE1, hits give low values 1.04 | locus YJL095W, strain BCK1, hits give low values 1.03 | locus YJR066W, strain TOR1, hits give low values 0.964 | locus YLR113W, strain HOG1, hits give low values 1.05 | locus YNL183C, strain NPR1, hits give low values 0.999 | locus YOR231W, strain MKK1, hits give low values 1.09 | locus YPL256C, strain CLN2, hits give low values 1.09

O=C(O)C12CC3CC(CC(Br)(C3)C1)C2
inactive: [8] 1 | [9] 0.972 | [10] 0.984 | [11] 1.02 | [1] 0.982 | [12] 0.987 | [2] 0.99 | [3] 1.01 | [7] 1.06 | [13] 0.988 | [14] 0.945 | [15] 1.01 | [16] 0.996 | [17] 1.01 | [18] 1.04 | [19] 1 | [20] 0.963 | [21] 1.1 | [22] 0.991 | [23] 0.998 | [4] 0.993 | [24] 0.997 | [25] 0.994 | [26] 0.992 | [5] 0.993 | [27] 0.997 | [28] 1.05 | [29] 0.976 | [6] 0.994 | [30] 1.14

N#CC(C#N)=CNc1cc(C(F)(F)F)ccc1N1CCCCC1
inactive: [8] 0.995 | [9] 1 | [10] 0.991 | [11] 0.997 | [1] 0.973 | [12] 1 | [2] 0.987 | [3] 1 | [7] 0.936 | [13] 1.01 | [14] 1 | [15] 1 | [16] 0.966 | [17] 1 | [18] 0.997 | [19] 1 | [20] 0.96 | [21] 1.04 | [22] 0.989 | [23] 1 | [4] 0.986 | [24] 0.909 | [25] 1.01 | [26] 1 | [5] 0.992 | [27] 1.01 | [28] 1.01 | [29] 0.989 | [6] 0.996 | [30] 0.915

— PubChem BioAssay AID1159580 (chemical genetic matrix, 2015)
